In the supplement of paper PMC9694430:
Several values for one entry are separate records, joined by “and”; a condition that tells them apart may be missing. Identical values can stand only once.

Experiments:
Test in all cases: thermal shift delta Tm vs DMSO control; higher = stronger stabilization (binding)
Settings in all cases: 12.5 µM; protein concentration 2 µM
[1] = test system: LOC_OS02G45750-cb003
In short: (§1)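 Heating from 25°C to 95°C at 0.05°C/s, fluorescence was recorded for 19.5 μl wells of 2 μM E. coli-expressed, purified rice kinase domain in 100 mM potassium phosphate pH 7.5, 150 mM NaCl, 10% glycerol and 5 × SYPRO Orange with compound in DMSO. Boltzmann fits gave melting temperatures for this differential scanning fluorimetry assay. The shift reported is the mean of three replicates against the DMSO-only protein.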

[2] = test system: LOC_OS02G54510-cb004
In short: as §1

[3] = test system: LOC_OS03G04050-cb001
In short: as §1

[4] = test system: LOC_OS03G12390-cb001
In short: as §1

[5] = test system: LOC_OS03G27990-cb004
In short: as §1

[6] = test system: LOC_OS03G50450-cb001
In short: as §1

[7] = test system: LOC_OS03G50810-cb003
In short: as §1

[8] = test system: LOC_OS04G35114-cb001
In short: as §1

[9] = test system: T1, LOC_OS04G38480-cb003
T1 sequence (whole entry): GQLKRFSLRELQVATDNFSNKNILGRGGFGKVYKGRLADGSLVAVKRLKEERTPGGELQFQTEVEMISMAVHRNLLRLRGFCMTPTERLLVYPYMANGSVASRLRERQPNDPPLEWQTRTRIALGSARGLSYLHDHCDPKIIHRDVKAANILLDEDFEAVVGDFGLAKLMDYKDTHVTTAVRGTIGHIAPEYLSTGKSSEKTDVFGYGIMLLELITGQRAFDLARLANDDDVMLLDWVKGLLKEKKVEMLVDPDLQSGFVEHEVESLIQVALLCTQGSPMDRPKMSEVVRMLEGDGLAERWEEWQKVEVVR
In short: as §1

[10] = test system: T2, LOC_OS04G41100-cb001
T2 sequence (whole entry): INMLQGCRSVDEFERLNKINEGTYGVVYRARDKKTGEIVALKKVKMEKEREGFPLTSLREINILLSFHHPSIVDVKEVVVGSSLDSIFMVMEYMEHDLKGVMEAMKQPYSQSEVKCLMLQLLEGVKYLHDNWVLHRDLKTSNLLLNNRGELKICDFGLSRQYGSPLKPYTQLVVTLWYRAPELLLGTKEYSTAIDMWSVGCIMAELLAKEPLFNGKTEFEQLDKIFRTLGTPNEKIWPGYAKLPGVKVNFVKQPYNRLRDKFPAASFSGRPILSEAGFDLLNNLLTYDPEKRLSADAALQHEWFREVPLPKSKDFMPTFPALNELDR
In short: as §1

[11] = test system: LOC_OS04G57630-cb004
In short: as §1

[12] = test system: LOC_OS05G07850-cb002
In short: as §1

[13] = test system: LOC_OS05G16824-cb004
In short: as §1

[14] = test system: LOC_OS05G28520-cb001
In short: as §1

[15] = test system: LOC_OS05G30820-cb001
In short: as §1

[16] = test system: LOC_OS05G43570-cb004
In short: as §1

[17] = test system: LOC_OS06G16330-cb003
In short: as §1

[18] = test system: T3, LOC_OS06G22820-cb001
T3 sequence (whole entry): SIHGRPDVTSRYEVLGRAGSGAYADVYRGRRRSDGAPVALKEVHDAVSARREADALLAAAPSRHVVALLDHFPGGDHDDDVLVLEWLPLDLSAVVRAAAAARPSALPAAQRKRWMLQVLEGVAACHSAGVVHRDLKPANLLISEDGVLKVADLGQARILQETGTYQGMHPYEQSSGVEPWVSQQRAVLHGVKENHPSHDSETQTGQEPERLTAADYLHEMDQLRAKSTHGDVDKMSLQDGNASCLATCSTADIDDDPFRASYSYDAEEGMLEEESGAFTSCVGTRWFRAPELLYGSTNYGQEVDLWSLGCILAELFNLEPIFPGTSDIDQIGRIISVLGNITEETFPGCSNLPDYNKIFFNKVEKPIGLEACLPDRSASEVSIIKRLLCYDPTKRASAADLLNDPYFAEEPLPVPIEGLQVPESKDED
In short: as §1

[19] = test system: LOC_OS07G06570-cb004
In short: as §1

[20] = test system: LOC_OS07G07230-cb001
In short: as §1
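Also: purified Escherichia coli-expressed rice kinase domain construct.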

LOC_OS06G16330-cb003, sequence (as listed by the source): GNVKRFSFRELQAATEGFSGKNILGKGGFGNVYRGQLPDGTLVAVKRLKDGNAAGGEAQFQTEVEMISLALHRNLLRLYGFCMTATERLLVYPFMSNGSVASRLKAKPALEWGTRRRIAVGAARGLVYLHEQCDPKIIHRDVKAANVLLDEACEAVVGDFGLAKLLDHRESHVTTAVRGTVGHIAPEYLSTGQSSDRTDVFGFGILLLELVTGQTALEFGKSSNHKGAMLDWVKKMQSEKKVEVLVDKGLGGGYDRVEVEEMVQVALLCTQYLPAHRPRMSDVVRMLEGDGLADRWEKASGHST

SMILES: CCOC(=O)c1cnc2ccc(-c3cncc(NS(=O)(=O)c4ccccc4)c3)cn12
- thermal shift delta Tm [1]: 1.34 °C
- thermal shift delta Tm [2]: 0.07 °C
- thermal shift delta Tm [3]: 0.25 °C
- thermal shift delta Tm [4]: 0.45 °C
- thermal shift delta Tm [5]: 0.16 °C
- thermal shift delta Tm [6]: 0.7 °C
- thermal shift delta Tm [7]: 0.65 °C
- thermal shift delta Tm [8]: 1.78 °C
- thermal shift delta Tm [9]: 1.81 °C
- thermal shift delta Tm [10]: 0.65 °C
- thermal shift delta Tm [11]: 0.28 °C
- thermal shift delta Tm [12]: 3.75 °C
- thermal shift delta Tm [13]: 1.63 °C
- thermal shift delta Tm [14]: 0.65 °C
- thermal shift delta Tm [15]: 0.47 °C
- thermal shift delta Tm [16]: 0.51 °C
- thermal shift delta Tm [17]: 2.32 °C
- thermal shift delta Tm [18]: 0.38 °C
- thermal shift delta Tm [19]: 0.45 °C
- thermal shift delta Tm [20]: 0.1 °C

SMILES: C[C@@H]1CCN(C(=O)CC#N)C[C@@H]1N(C)c1ncnc2[nH]ccc12
- thermal shift delta Tm [1]: 0.35 °C and 0.85 °C
- thermal shift delta Tm [2]: 0.3 °C and 0.25 °C
- thermal shift delta Tm [3]: 0.21 °C and 0.74 °C
- thermal shift delta Tm [4]: 0.19 °C and 0.26 °C
- thermal shift delta Tm [5]: 0.12 °C and 0.5 °C
- thermal shift delta Tm [6]: 0.32 °C and 0.68 °C
- thermal shift delta Tm [7]: 0.11 °C and 0.63 °C
- thermal shift delta Tm [8]: 0.38 °C and 0.48 °C
- thermal shift delta Tm [9]: 0.3 °C and 0.6 °C
- thermal shift delta Tm [10]: -0.01 °C and 0.47 °C
- thermal shift delta Tm [11]: -0.1 °C and 0.49 °C
- thermal shift delta Tm [12]: 2.97 °C and 3.63 °C
- thermal shift delta Tm [13]: -1.07 °C and 0.7 °C
- thermal shift delta Tm [14]: 0.03 °C and 0.86 °C
- thermal shift delta Tm [15]: 0.42 °C and 0.38 °C
- thermal shift delta Tm [16]: 0.33 °C and 0.16 °C
- thermal shift delta Tm [17]: 0.7 °C and 0.62 °C
- thermal shift delta Tm [18]: 0.46 °C and 1.08 °C
- thermal shift delta Tm [19]: 0.55 °C and 1.39 °C
- thermal shift delta Tm [20]: 0.32 °C and -0.21 °C

SMILES: CN1CCN(c2cccc(Nc3nc4c(-c5ccc(S(C)(=O)=O)cc5)cccn4n3)c2)CC1
- thermal shift delta Tm [1]: 2.02 °C
- thermal shift delta Tm [2]: 0.36 °C
- thermal shift delta Tm [3]: 0.44 °C
- thermal shift delta Tm [4]: 0.47 °C
- thermal shift delta Tm [5]: 1.72 °C
- thermal shift delta Tm [6]: 2.95 °C
- thermal shift delta Tm [7]: 1.65 °C
- thermal shift delta Tm [8]: 2.23 °C
- thermal shift delta Tm [9]: 1.42 °C
- thermal shift delta Tm [10]: 0.46 °C
- thermal shift delta Tm [11]: 0.63 °C
- thermal shift delta Tm [12]: 5.82 °C
- thermal shift delta Tm [13]: 6.48 °C
- thermal shift delta Tm [14]: 0.11 °C
- thermal shift delta Tm [15]: 0.63 °C
- thermal shift delta Tm [16]: 0.2 °C
- thermal shift delta Tm [17]: 4.09 °C
- thermal shift delta Tm [18]: 0.43 °C
- thermal shift delta Tm [19]: 0.46 °C
- thermal shift delta Tm [20]: -0.02 °C

SMILES: CN1CCC(COc2cnc(-c3cccc(Cn4nc(-c5cccc(C#N)c5)ccc4=O)c3)nc2)CC1
- thermal shift delta Tm [1]: -0.03 °C
- thermal shift delta Tm [2]: -0.06 °C
- thermal shift delta Tm [3]: 0.23 °C
- thermal shift delta Tm [4]: -0.02 °C
- thermal shift delta Tm [5]: 0.03 °C
- thermal shift delta Tm [6]: 0.11 °C
- thermal shift delta Tm [7]: 0.09 °C
- thermal shift delta Tm [8]: 1.33 °C
- thermal shift delta Tm [9]: 0.26 °C
- thermal shift delta Tm [10]: 0.35 °C
- thermal shift delta Tm [11]: 0.46 °C
- thermal shift delta Tm [12]: 0.61 °C
- thermal shift delta Tm [13]: -1.27 °C
- thermal shift delta Tm [14]: 0.69 °C
- thermal shift delta Tm [15]: 0.42 °C
- thermal shift delta Tm [16]: 0.46 °C
- thermal shift delta Tm [17]: 0.55 °C
- thermal shift delta Tm [18]: 0.49 °C
- thermal shift delta Tm [19]: 1.28 °C
- thermal shift delta Tm [20]: 0.18 °C

SMILES: CCCCOc1c(C(=O)c2c(F)cc(C)cc2F)c[nH]c2nncc1-2
- thermal shift delta Tm [1]: 0.73 °C
- thermal shift delta Tm [2]: 0.14 °C
- thermal shift delta Tm [3]: 0.23 °C
- thermal shift delta Tm [4]: 2.18 °C
- thermal shift delta Tm [5]: 0.03 °C
- thermal shift delta Tm [6]: -0.21 °C
- thermal shift delta Tm [7]: 0.46 °C
- thermal shift delta Tm [8]: 0.65 °C
- thermal shift delta Tm [9]: 0.81 °C
- thermal shift delta Tm [10]: 0.49 °C
- thermal shift delta Tm [11]: 0.1 °C
- thermal shift delta Tm [12]: 5.8 °C
- thermal shift delta Tm [13]: -1.11 °C
- thermal shift delta Tm [14]: -0.07 °C
- thermal shift delta Tm [15]: 0.47 °C
- thermal shift delta Tm [16]: 0.9 °C
- thermal shift delta Tm [17]: 0.88 °C
- thermal shift delta Tm [18]: 1.75 °C
- thermal shift delta Tm [19]: 0.61 °C
- thermal shift delta Tm [20]: -0.1 °C

SMILES: COc1ccc(C(=O)Nc2sc3c(c2C(N)=O)CCCC3)cc1OC
- thermal shift delta Tm [1]: 3.21 °C
- thermal shift delta Tm [2]: 0.13 °C
- thermal shift delta Tm [3]: 0.38 °C
- thermal shift delta Tm [4]: 0.22 °C
- thermal shift delta Tm [5]: 0.12 °C
- thermal shift delta Tm [6]: 0.38 °C
- thermal shift delta Tm [7]: 1.2 °C
- thermal shift delta Tm [8]: 3.8 °C
- thermal shift delta Tm [9]: 3.31 °C
- thermal shift delta Tm [10]: 0.28 °C
- thermal shift delta Tm [11]: 0.24 °C
- thermal shift delta Tm [12]: 5.8 °C
- thermal shift delta Tm [13]: -1.08 °C
- thermal shift delta Tm [14]: 0.65 °C
- thermal shift delta Tm [15]: 0.5 °C
- thermal shift delta Tm [16]: 0.59 °C
- thermal shift delta Tm [17]: 5.12 °C
- thermal shift delta Tm [18]: 0.46 °C
- thermal shift delta Tm [19]: 1.73 °C
- thermal shift delta Tm [20]: 0.5 °C

SMILES: COc1cc(N2CCN(C)CC2)ccc1Nc1ncc2c(n1)N(C)c1ccccc1C(=O)N2
- thermal shift delta Tm [1]: 0.85 °C
- thermal shift delta Tm [2]: 0.32 °C
- thermal shift delta Tm [3]: 0.17 °C
- thermal shift delta Tm [4]: 0.62 °C
- thermal shift delta Tm [5]: 0.11 °C
- thermal shift delta Tm [6]: -0.01 °C
- thermal shift delta Tm [7]: 0.23 °C
- thermal shift delta Tm [8]: 0.35 °C
- thermal shift delta Tm [9]: 1.14 °C
- thermal shift delta Tm [10]: 0.17 °C
- thermal shift delta Tm [11]: 0.23 °C
- thermal shift delta Tm [12]: 3.08 °C
- thermal shift delta Tm [13]: -1.75 °C
- thermal shift delta Tm [14]: 0.12 °C
- thermal shift delta Tm [15]: 0.51 °C
- thermal shift delta Tm [16]: 0.36 °C
- thermal shift delta Tm [17]: 1.14 °C
- thermal shift delta Tm [18]: 0.34 °C
- thermal shift delta Tm [19]: 0.21 °C
- thermal shift delta Tm [20]: 0.21 °C
